Laboratory results reported in PubChem BioAssay AID1461 (National Center for Advancing Translational Sciences (NCATS), 2008).
Among all 220,000 compounds or so, about 2,300 (1%) were called active. Another 6% or so got no clear call; they are omitted. The call rests on the fitted dose curve; in most records, active means well fitted inhibition curve with a large enough effect; inconclusive means small, poorly fitted or top-dose-only effect, or effect the other way; inactive means no such curve, though single readings can be large or run the other way. For the sample, actives were picked, then their nearest neighbours and some compounds at random.
Further: nearly all actives have a fitted effect of over 50% in size.
On the % scale 0 is the no-effect control and ±100 the full control effect; potency means the concentration at half of the fitted maximal effect.

What follows are molecules tested against Neuropeptide S receptor (Homo sapiens) (UniProt Q6W5P4) (assay: qHTS Assay for Antagonists of the Neuropeptide S Receptor: cAMP Signal Transduction). Conditions: CHO-NPSR cells, cAMP TR-FRET, antagonist mode; series mostly up to 38.3 µM; activity change, negative = inhibition: at the top concentration.
Neuropeptide S receptor (Homo sapiens), sequence (Q6W5P4 whole entry, looked up): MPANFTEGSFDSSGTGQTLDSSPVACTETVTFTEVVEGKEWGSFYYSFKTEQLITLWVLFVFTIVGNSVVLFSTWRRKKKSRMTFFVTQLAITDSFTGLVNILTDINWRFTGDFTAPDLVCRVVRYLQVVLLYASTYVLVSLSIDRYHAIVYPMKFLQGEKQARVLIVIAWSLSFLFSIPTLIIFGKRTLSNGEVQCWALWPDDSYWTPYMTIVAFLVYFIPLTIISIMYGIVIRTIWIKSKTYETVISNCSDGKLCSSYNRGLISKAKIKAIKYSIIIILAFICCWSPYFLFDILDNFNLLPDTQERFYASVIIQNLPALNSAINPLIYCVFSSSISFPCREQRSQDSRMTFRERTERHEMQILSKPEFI
In the case of `CC(=O)c1cc(NC(=O)c2ccccc2)c(=O)oc1/C=C/N(C)C`, the Potency is reported as 10 µM (active).
`O=C(O)c1cccnc1Sc1ncnc2sc3c(c12)CCC3` was tested, and the “activity change, negative = inhibition” value was -3.47% (inactive).
With `Cc1cccn2c(=O)c(/C=C3\SC(=S)N(CC(C)C)C3=O)c(NCCCOC(C)C)nc12` the “activity change, negative = inhibition” value was -1.16% [at 46.1 µM] (inactive).
With `Cc1ccccc1Nc1scc(-c2ccc(Br)cc2)[n+]1-c1ccccc1C` the Potency was 10 µM (active).
For `Cc1ccc(SC(CC(=O)c2ccc(C(C)(C)C)cc2)C(=O)O)cc1` (stereo unspecified), the Potency was 10 µM (active).
For `COC(=O)c1cc(NC(=O)c2ccco2)ccc1N1CCOCC1`, the “activity change, negative = inhibition” value was -5.71% (inactive).
In the case of `CCC(C)NC(=O)c1c(N)n(/N=C/c2cccs2)c2nc3ccccc3nc12` (stereo unspecified), the “activity change, negative = inhibition” value is reported as 1.21% [at 46.1 µM] (inactive).
`O=C(Nc1ccc2c(c1)OCCO2)c1ccoc1` was tested, and the “activity change, negative = inhibition” value was -1.7% (inactive).
For `CC1(C)Cc2nc3sc4c(SCC(=O)NC(c5ccccc5)c5ccccc5)ncnc4c3cc2CO1`, the Potency was 1.26 µM (active).
In the case of `COc1ccc(CN2CCOC2=O)cc1OC`, the “activity change, negative = inhibition” value is reported as -18.3% (inactive).
`O=c1ccnc(Nc2ccc(Cl)cc2)[nH]1` was tested, and the “activity change, negative = inhibition” value was 1.3% [at 7.67 µM] (inactive).
`CC(=O)Nc1nc2ccccc2n1Cc1ccc(C)cc1` was tested, and the “activity change, negative = inhibition” value was 2.41% (inactive).
For `O=S(=O)(c1ccc(F)cc1)N1CC=C(c2ccccc2)CC1`, the “activity change, negative = inhibition” value was -0.503% [at 7.67 µM] (inactive).
In the case of `C/C(=N/OC(=O)c1c(-c2c(F)cccc2Cl)noc1C)c1cnccn1`, the “activity change, negative = inhibition” value is reported as 21.6% (inactive).
In the case of `O=C(NNC(=S)NC1CC2CCC1C2)c1ccc(Cl)cc1` (stereo unspecified), the “activity change, negative = inhibition” value is reported as -26.4% (inactive).
With `O=C(O)CC12CC3CC(C1)CC(n1ncc(NCc4ccc(F)cc4)c(Cl)c1=O)(C3)C2` the “activity change, negative = inhibition” value was -4.32% (inactive).
For `Cc1cccc2cc(CN(Cc3nnnn3Cc3ccccc3)C3CCCC3)c(=O)[nH]c12`, the activity change, negative = inhibition was -29.8% [at 46.1 µM] (inactive).
In the case of `Cc1ccc(S(=O)(=O)/N=C(/NC(=S)Nc2c(C)n(C)n(-c3ccccc3)c2=O)c2ccccc2)cc1`, the “activity change, negative = inhibition” value is reported as -10.6% (inactive).
In the case of `O=C(NC(Nc1nc2ccc([N+](=O)[O-])cc2s1)(C(F)(F)F)C(F)(F)F)c1ccccc1`, the Potency is reported as 3.98 µM (active).
With `O=C(COc1ccccc1)N1CCN=C1SCc1cccc(F)c1` the “activity change, negative = inhibition” value was -1.12% (inactive).
In the case of `NC(=O)N/N=C\c1cccs1`, the “activity change, negative = inhibition” value is reported as 14% (inactive).
For `NC(=S)Nc1c(Cl)cccc1Cl`, the activity change, negative = inhibition was 7.17% [at 7.67 µM] (inactive).
With `O=C(CN1CCCCC1)Nc1ccccc1Cl` the “activity change, negative = inhibition” value was -3.09% (inactive).
`Cc1ccc2cc(/C=N/Nc3ccc(C(=O)O)cc3)c(Cl)nc2c1` was tested, and the “activity change, negative = inhibition” value was -22.4% (inactive).
`Cc1cc(C)c(C)c(S(=O)(=O)N[C@@H](C)C(=O)OC(C)C(=O)NC(N)=O)c1C` (stereo partly specified) was tested, and the “activity change, negative = inhibition” value was 16.8% (inactive).
In the case of `Cc1ccc(C(=O)NNC2=Nc3cc([N+](=O)[O-])ccc3OC2)cc1`, the “activity change, negative = inhibition” value is reported as -1.29% [at 7.67 µM] (inactive).
In the case of `CCOC(=O)CN(Cc1ccc(OC)c(OC)c1)S(=O)(=O)c1ccc(OC)cc1`, the activity change, negative = inhibition is reported as -11.5% [at 46.1 µM] (inactive).
In the case of `C/C=C(\C)C(=O)N1CC2(CC(c3cccc(NC(=O)CCCCC)c3)=NO2)C[C@@H]1C(N)=O` (stereo partly specified), the “activity change, negative = inhibition” value is reported as 15.3% (inactive).
With `Cn1c(S(=O)(=O)O)nc2ccccc21` the “activity change, negative = inhibition” value was 22.2% (inactive).
In the case of `CCOC(=O)CC1C(=O)NCCN1c1nc2c(C)cccn2c(=O)c1/C=C1\SC(=S)N(C(C)CC)C1=O` (stereo unspecified), the Potency is reported as 12.6 µM (active).
For `Cc1cccc(NC(=O)c2sc(-c3ccccc3)nc2-c2ccc([N+](=O)[O-])cc2)c1`, the “activity change, negative = inhibition” value was -3.9% (inactive).
`O=C(Nc1nc2ccc([N+](=O)[O-])cc2s1)c1ccncc1` was tested, and the “activity change, negative = inhibition” value was -23.6% (inactive).
In the case of `Cn1cc(S(=O)(=O)NC(c2ccccc2)c2ccccc2)c(=O)n(C)c1=O`, the “activity change, negative = inhibition” value is reported as 11.3% (inactive).
In the case of `Nc1nc(NC(=O)/C=C/c2ccc(F)cc2)nn1-c1ccccc1`, the “activity change, negative = inhibition” value is reported as 2.5% (inactive).
`N#CC1=C(N)Oc2c(sc3ccccc23)C1c1ccco1` (stereo unspecified) was tested, and the “activity change, negative = inhibition” value was -7.26% [at 7.67 µM] (inactive).
In the case of `Cc1cc(-c2n[nH]c(=S)n2/N=C/c2ccco2)n[nH]1`, the “activity change, negative = inhibition” value is reported as 2.84% (inactive).
